About 410 targets per protein were measured; listed, in parts, are those with the strongest signals and a random draw of the rest.
What was measured:
Assay in all cases: glycan array binding signal (z-score within array); higher = stronger binding
Conditions in all cases: glycan notation: IUPAC condensed, linker removed
Fuc(a1-2)Gal = target: Fuc(a1-2)Gal
Procedure, shortened: (§1)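 Glycan array data were curated from 3228 arrays in the Consortium for Functional Glycomics database and kept only where the protein sequence was available. Glycan names were converted to IUPAC-condensed notation, and columns mapping to the same glycan were averaged. The binding signal is a within-array Z-score, averaged across arrays of the same protein sequence at different concentrations or buffers and across linkers. Negative Z-scores can be read as non-binding.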

[1] = target: Fuc(a1-2)Gal(b1-3)GlcNAc(b1-2)Man(a1-3)[Fuc(a1-2)Gal(b1-3)GlcNAc(b1-2)Man(a1-6)]Man(b1-4)GlcNAc(b1-4)GlcNAc
Procedure, shortened: as §1

[2] = target: Fuc(a1-2)Gal(b1-3)[Fuc(a1-4)]GlcNAc(b1-3)[Gal(b1-4)GlcNAc(b1-6)]Gal(b1-4)Glc
Procedure, shortened: as §1

[3] = target: Fuc(a1-2)Gal(b1-4)GlcNAc(b1-3)Gal(b1-4)GlcNAc(b1-2)Man(a1-3)[Fuc(a1-2)Gal(b1-4)GlcNAc(b1-3)Gal(b1-4)GlcNAc(b1-2)Man(a1-6)]Man(b1-4)GlcNAc(b1-4)GlcNAc
Procedure, shortened: as §1

Fuc(a1-2)Gal6S(b1-4)Glc = target: Fuc(a1-2)Gal6S(b1-4)Glc
Procedure, shortened: as §1

[4] = target: Fuc(a1-2)[GalNAc(a1-3)]Gal(b1-4)GlcNAc(b1-3)Gal(b1-4)GlcNAc(b1-3)Gal(b1-4)GlcNAc
Procedure, shortened: as §1

[5] = target: Fuc(a1-3)[Gal(b1-4)]GlcNAc
Procedure, shortened: as §1

[6] = target: Fuc(a1-3)[Gal(b1-4)]GlcNAc(b1-2)Man(a1-3)[Fuc(a1-3)[Gal(b1-4)]GlcNAc(b1-2)Man(a1-6)]Man(b1-4)GlcNAc(b1-4)[Fuc(a1-6)]GlcNAc
Procedure, shortened: as §1

Fuc(a1-4)GlcNAc = target: Fuc(a1-4)GlcNAc
Procedure, shortened: as §1

[7] = target: Gal(a1-3)Gal(b1-4)GlcNAc(b1-2)Man
Procedure, shortened: as §1

[8] = target: Gal(a1-3)Gal(b1-4)[Fuc(a1-3)]GlcNAc(b1-2)Man(a1-3)[Gal(a1-3)Gal(b1-4)[Fuc(a1-3)]GlcNAc(b1-2)Man(a1-6)]Man(b1-4)GlcNAc(b1-4)GlcNAc
Procedure, shortened: as §1

[9] = target: Gal(b1-3)GlcNAc(b1-3)Gal(b1-4)GlcNAc(b1-3)Gal(b1-4)GlcNAc(b1-2)[Gal(b1-3)GlcNAc(b1-3)Gal(b1-4)GlcNAc(b1-3)Gal(b1-4)GlcNAc(b1-6)]Man(a1-6)[Gal(b1-3)GlcNAc(b1-3)Gal(b1-4)GlcNAc(b1-3)Gal(b1-4)GlcNAc(b1-2)Man(a1-3)]Man(b1-4)GlcNAc(b1-4)[Fuc(a1-6)]GlcNAc
Procedure, shortened: as §1

[10] = target: Gal(b1-4)GlcNAc(b1-3)Gal(b1-4)GlcNAc(b1-2)Man(a1-3)[Gal(b1-4)GlcNAc(b1-3)Gal(b1-4)GlcNAc(b1-2)Man(a1-6)]Man(b1-4)GlcNAc(b1-4)GlcNAc
Procedure, shortened: as §1

[11] = target: Gal(b1-4)GlcNAc(b1-3)Gal(b1-4)GlcNAc(b1-3)Gal(b1-4)GlcNAc(b1-2)Man(a1-3)[Gal(b1-4)GlcNAc(b1-3)Gal(b1-4)GlcNAc(b1-3)Gal(b1-4)GlcNAc(b1-2)Man(a1-6)]Man(b1-4)GlcNAc(b1-4)GlcNAc
Procedure, shortened: as §1

[12] = target: Gal(b1-4)GlcNAc(b1-3)Gal(b1-4)GlcNAc(b1-3)Gal(b1-4)GlcNAc(b1-3)Gal(b1-4)GlcNAc(b1-3)Gal(b1-4)GlcNAc(b1-2)Man(a1-3)[Gal(b1-4)GlcNAc(b1-3)Gal(b1-4)GlcNAc(b1-3)Gal(b1-4)GlcNAc(b1-3)Gal(b1-4)GlcNAc(b1-3)Gal(b1-4)GlcNAc(b1-2)Man(a1-6)]Man(b1-4)GlcNAc(b1-4)GlcNAc
Procedure, shortened: as §1

[13] = target: Gal(b1-4)GlcNAc(b1-3)Gal(b1-4)GlcNAc(b1-3)Gal(b1-4)GlcNAc(b1-3)Gal(b1-4)GlcNAc(b1-3)Gal(b1-4)GlcNAc(b1-2)Man(a1-3)[Gal(b1-4)GlcNAc(b1-3)Gal(b1-4)GlcNAc(b1-3)Gal(b1-4)GlcNAc(b1-3)Gal(b1-4)GlcNAc(b1-3)Gal(b1-4)GlcNAc(b1-2)Man(a1-6)]Man(b1-4)GlcNAc(b1-4)[Fuc(a1-6)]GlcNAc
Procedure, shortened: as §1

[14] = target: Gal(b1-4)GlcNAc(b1-3)Gal(b1-4)GlcNAc(b1-3)Gal(b1-4)GlcNAc(b1-3)Gal(b1-4)GlcNAc(b1-3)Gal(b1-4)GlcNAc(b1-2)[Gal(b1-4)GlcNAc(b1-3)Gal(b1-4)GlcNAc(b1-3)Gal(b1-4)GlcNAc(b1-3)Gal(b1-4)GlcNAc(b1-3)Gal(b1-4)GlcNAc(b1-6)]Man(a1-6)[Gal(b1-4)GlcNAc(b1-3)Gal(b1-4)GlcNAc(b1-3)Gal(b1-4)GlcNAc(b1-3)Gal(b1-4)GlcNAc(b1-3)Gal(b1-4)GlcNAc(b1-2)Man(a1-3)]Man(b1-4)GlcNAc(b1-4)[Fuc(a1-6)]GlcNAc
Procedure, shortened: as §1

[15] = target: Gal(b1-4)GlcNAc(b1-3)Gal(b1-4)GlcNAc(b1-3)Gal(b1-4)GlcNAc(b1-3)Gal(b1-4)GlcNAc(b1-3)Gal(b1-4)GlcNAc(b1-3)Gal(b1-4)GlcNAc(b1-2)Man(a1-3)[Gal(b1-4)GlcNAc(b1-3)Gal(b1-4)GlcNAc(b1-3)Gal(b1-4)GlcNAc(b1-3)Gal(b1-4)GlcNAc(b1-3)Gal(b1-4)GlcNAc(b1-3)Gal(b1-4)GlcNAc(b1-2)Man(a1-6)]Man(b1-4)GlcNAc(b1-4)GlcNAc
Procedure, shortened: as §1

[16] = target: Gal(b1-4)GlcNAc(b1-6)GalNAc
Procedure, shortened: as §1

Gal3S(b1-4)Glc = target: Gal3S(b1-4)Glc
Procedure, shortened: as §1

Gal3S(b1-4)Glc6S = target: Gal3S(b1-4)Glc6S
Procedure, shortened: as §1

[17] = target: Gal3S(b1-4)[Fuc(a1-3)]Glc6S
Procedure, shortened: as §1

Gal6S(b1-4)GlcNAc6S = target: Gal6S(b1-4)GlcNAc6S
Procedure, shortened: as §1

[18] = target: GalNAc3S(b1-4)[Fuc(a1-3)]GlcNAc
Procedure, shortened: as §1

[19] = target: GlcNAc(a1-4)Gal(b1-3)GlcNAc
Procedure, shortened: as §1

B1: SP15308C-bot-338-23-338 (Bacteroides ovatus) (protein)
chain: DEWTDEQFKQLISFKTQPGGWGVTDVHVRYANSAKYTYNLPVLVSGSTDNTDDRLVSFSLRDDTLDILNFEKFGNRPELYFRELPQKYYSFPKELTIPAGQSHALLPIEFSLDGLDDSQKWALPLKVCEDANGTYAVNPRKYYRTAVLRPILFNEFSGRFSGSSLLGTMAGESDIKFSSTEIKLNVVTDSIVFFYAGQRTEDYEDRINYKVFLQFTGDKVDSKKDLYKMKIWAENEKLKFNSYSTPTYKVSSEMDATKTYLKHTYIVISDIDFDFVDYTSVPNYEIEYNMKGGLSVSRDLDTRKPDEDQGSDSKWW
glycan array binding signal (z-score) (Fuc(a1-2)Gal): -0.164 | glycan array binding signal (z-score) [1]: 2.27 | glycan array binding signal (z-score) [2]: -0.476 | glycan array binding signal (z-score) [3]: 0.228 | glycan array binding signal (z-score) (Fuc(a1-2)Gal6S(b1-4)Glc): 0.374 | glycan array binding signal (z-score) [4]: -0.548 | glycan array binding signal (z-score) [5]: -0.26 | glycan array binding signal (z-score) [6]: 2.11 | glycan array binding signal (z-score) (Fuc(a1-4)GlcNAc): 2.58 | glycan array binding signal (z-score) [7]: -0.133 | glycan array binding signal (z-score) [8]: 1.61 | glycan array binding signal (z-score) [9]: 3.59 | glycan array binding signal (z-score) [10]: 1.12 | glycan array binding signal (z-score) [11]: 4.37 | glycan array binding signal (z-score) [12]: 2.06 | glycan array binding signal (z-score) [13]: 2.46 | glycan array binding signal (z-score) [14]: 6.22 | glycan array binding signal (z-score) [15]: 0.957 | glycan array binding signal (z-score) [16]: -0.147 | glycan array binding signal (z-score) (Gal3S(b1-4)Glc): -0.591 | glycan array binding signal (z-score) (Gal3S(b1-4)Glc6S): -0.188 | glycan array binding signal (z-score) [17]: 0.68 | glycan array binding signal (z-score) (Gal6S(b1-4)GlcNAc6S): -0.622 | glycan array binding signal (z-score) [18]: -0.053 | glycan array binding signal (z-score) [19]: 0.674
